Compounds with a hit are over-represented: about 14% of the library has one in this group of screens.
Pf growth 96h: P. falciparum growth inhibition at 96 hour, primary screen for plastid delayed-death inhibitors; P. falciparum luciferase reporter growth, 96 h; 6.9% of 320,000 active; AID 504834; Potency, µM (doses to about 28.7 µM), for inactives: top-dose activity change, negative = inhibition, actives largely listed as inhibitors; note: potency is the fitted concentration of half-maximal effect
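Delayed-death screen, second-generation endpoint: infected erythrocytes, 2% hematocrit, 0.05% parasitemia final; 96 hours at 37 C, 5% CO2; luciferase detection reagent; luminescence decrease equals reduced growth.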
HCV inh: blocks hepatitis C virus | Huh7.5.1 HCVcc-Cre infection, luciferase reporter, 44 h | Potency, µM (titrated, usually from 41.8 µM), for inactives: at the highest dose activity change, negative = inhibition, actives largely listed as inhibitors | 3.4% of 340,000 active; note: potency is the fitted concentration of half-maximal effect
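A cell-based infection assay in which seeded cells (1,000 per well) receive test compound after 4 h, are inoculated with HCVcc-Cre at approximately 0.5 moi, and are incubated 44 h before luminescence detection.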
HCMV antiviral: blocks human cytomegalovirus replication. 4.5% of 410,000 active. activity change, negative = inhibition, % at 57.5 µM. AID 1259415. HFF cells, HCMV-luciferase reporter, 72 h; hits give low values; in the data active = activity change below about -60%; inconclusive = no clear call, values can overlap the other calls; inactive = above about -39%
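Steps: HFFs plated, 16 h 37C; compounds added; HCMV-luciferase added to MOI 1 PFU/cell; 72 h 37C; OneGlo reagent, 5 min room temperature; luminescence read, normalized to controls.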
Pf growth 48h: inhibits P. falciparum growth in the first generation, 48 h; P. falciparum luciferase growth in erythrocytes, 48 h; Potency, µM (doses to about 28.7 µM), inactives show at the top dose activity change, negative = inhibition, usual class: inhibitors; 5.9% of 310,000 active; note: potency is the fitted concentration of half-maximal effect
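Read-out is firefly luciferase luminescence from an integrated reporter in P. falciparum, so falling signal marks reduced parasite growth. Infected erythrocytes were at 2% hematocrit and 0.1% parasitemia (final) in Albumax-supplemented RPMI 1640.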
Lassa entry inh: inhibitors of Lassa virus binding or cell entry | Lassa virus pseudotype entry inhibition, cell reporter | Potency, µM (doses to about 37.9 µM), without a hit: at the top dose activity change, negative = inhibition, usual class: inhibitors | 1.2% of 300,000 active; calls by dose curve; tested in HEK293 cells; note: potency is the fitted concentration of half-maximal effect; nearly all actives have a fitted effect of over 50% in size
Marburg entry inh: blocks Marburg virus binding to or entry into cells; Marburg virus pseudotyped entry inhibition, cell reporter; 1.8% of 300,000 active; Potency, µM (highest dose often 37.8 µM), without a hit: at the highest dose activity change, negative = inhibition, actives largely listed as inhibitors; calls by dose curve; tested in HEK293 cells; note: potency is the fitted concentration of half-maximal effect
* = called active by the depositor; ? = inconclusive; nt = not tested or not shown; [ ] = dose if it differs, or a comment. Unless noted, calls come from the whole dose curve; as a rule, active = well fitted inhibition curve with a large enough effect; inconclusive = small, poorly fitted or top-dose-only effect, or another doubt; inactive = no such curve, though single readings can be large or run the other way. % is set by controls: 0 for no effect and ±100 for the full control effect.

SMILES	Pf growth 96h	HCV inh	HCMV antiviral	Pf growth 48h	Lassa entry inh	Marburg entry inh
CC(=O)N1CCc2c(sc3c2c(=O)n(CCc2ccccc2)c(=O)n3Cc2ccc(Cl)cc2)C1	nt	nt	-106*	nt	nt	?
CCOC(=O)c1c(C)[nH]c(C(=O)Nc2cc(OCC)c(N3CCOCC3)cc2OCC)c1C	15µM*	?	74	2.9µM*	nt	nt
CCOc1ccc(S(=O)(=O)Nc2nc3ccccc3nc2N2CCN(C)CC2)cc1	3.7µM*	9%	11	7%	23%	0%
COc1ccc(OC)c(NC(=O)c2nc(SCc3ccccc3F)ncc2Cl)c1	nt	nt	-35	nt	13%[46.1 µM]	14%[46.1 µM]
O=C(N=Nc1c(O)[nH]c2c(Cl)cc(Cl)cc12)c1ccccc1O	nt	nt	-19	nt	nt	nt
CCc1ccccc1CC1CN(Cc2ccccc2)Cc2ccccc2N1c1ccc(OC)cc1 (configuration not stated)	nt	nt	13	nt	nt	nt
O=C(Cc1ccc(Br)cc1)NCc1ccccc1	?	?	-16	41%	-10%	?
Cc1ccc(NS(=O)(=O)c2cc(Br)cc3c2N(C(=O)C2CC2)CC3)cc1C	nt	nt	-75*	nt	?	nt
C[C@@H]1CN([C@@H](C)CO)C(=O)CCCn2nncc2CO[C@@H]1CN(C)C(=O)Nc1ccc(C(C)(C)C)cc1	nt	nt	16	nt	nt	nt
Cc1ccc(S(=O)(=O)c2nc(S(=O)(=O)c3ccc(C)cc3)c(NCc3ccco3)s2)cc1	13µM*	-20%	-4	?	-15%	-7%
Cc1cc(OC(C)C(=O)N2CCN(c3ccccc3)CC2)c2c(C)c(C)c(=O)oc2c1 (configuration not stated)	13µM*	?	-35	9.3µM*	nt	nt
CC(=O)c1sc(-c2ccccc2)cc1N	93%	8.9µM*	19	62%	?	2%[46.1 µM]
Cc1cc(C)c(S(=O)(=O)NCCc2csc3nc(-c4ccc(Cl)cc4)nn23)c(C)c1	nt	nt	-66*	nt	-1%[46.1 µM]	nt
CC(c1ccccc1F)n1cc(C(=O)NCc2ccncc2)nn1 (configuration not stated)	0.52µM*	5%	1	-2%	1%	23%[46.1 µM]
COc1ccc(C(c2c(NC(C)=O)sc3c2CCCC3)N2CCN(CCO)CC2)cc1OC (configuration not stated)	?	-2%	130	4.7µM*	nt	nt
COc1ccc(NC(=O)c2cc(C3CCCCN3C(=O)c3cc(C(C)(C)C)nn3C)on2)c(C)c1 (configuration not stated)	nt	nt	-8	nt	nt	nt
COc1ccc([C@]23Cc4cc(C#N)ccc4C(O2)C2=C(CC4(CCCCC4)OC2=O)O3)cc1	0.76µM*	nt	nt	?	nt	nt
CC(Nc1nc(-c2cccnc2)nc2ccccc12)c1ccc(F)cc1 (configuration not stated)	6.6µM*	8.9µM*	-34	4.7µM*	-2%[46.1 µM]	?
COCc1[nH]nc2c1[C@@H](c1ccc(OC)cc1)C(C#N)=C(N)O2	nt	nt	nt	nt	nt	5%
COc1ccccc1NC(=O)Nc1nc(CC(=O)NC2CCCC2)cs1	?	?	-29	?	-5%	-9%
O=C(Nc1ccccc1)c1ccc(S(=O)(=O)N2CCCC2)cc1	37%	6%	-31	?	-23%	19%
CCCS(=O)(=O)c1nc(S(=O)(=O)c2ccc(C)cc2)c(NCC(C)C)s1	nt	nt	-8	nt	-21%[46.1 µM]	-9%[46.1 µM]
CC1=C(C(=O)N(C)C)CC(CC(=O)NCCCN(C)C)C(=O)N1Cc1ccccc1 (configuration not stated)	nt	nt	-3	nt	nt	nt
CC(=O)NCCOC(=O)Nc1cccnc1	24%	35%	34	1.9µM*	-1%	17%
Cc1onc(-c2ccccc2)c1C(=O)Nc1sc2c(c1C#N)CCC2	nt	?	?	-4%	?	4.6µM*
SMILES	Pf growth 96h	HCV inh	HCMV antiviral	Pf growth 48h	Lassa entry inh	Marburg entry inh
COc1cccc([C@H]2/C(=C(\O)c3ccc(OC)c(OC)c3)C(=O)C(=O)N2c2cc(C)on2)c1	nt	nt	nt	nt	nt	-12%[46.1 µM]
Cc1cc(C2=NNC(=NCCc3ccccc3)SC2)c(C)n1-c1c(C)n(C)n(-c2ccccc2)c1=O	?	20%	-32	6.6µM*	-8%	1%[46.1 µM]
COc1ccc(/C=C2\SC(=S)N(CCC(=O)NCCc3ccc(O)cc3)C2=O)cc1	16%	1%	?	40%	nt	nt
CC(C)c1csc(CN2CCN(Cc3ccccc3)C(CCO)C2)n1 (configuration not stated)	?	-14%	-1	3%	?	0%[46.1 µM]
CCOC(=O)[C@H]1[C@H]2COc3ccc(OC)cc3[C@H]2N2C(=O)CN(Cc3ccccc3)C(=O)[C@@]12C	nt	6%	19	nt	nt	nt
Cc1ccccc1Nc1nc(N)nc(CSc2nc3ccccc3c(=O)n2CCCO)n1	nt	?	33	7.4µM*	16%	1%
Cc1cccc(NC(=O)c2cccc(S(=O)(=O)NCc3ccccc3)c2)n1	0%	-1%	-23	-16%	14%	-11%
CC(C)C[C@@H](CN)NC(=O)c1nc[nH]c1C(=O)N[C@@H](CC(C)C)C(=O)CNC[C@H](C)NC(=O)c1nc[nH]c1C(=O)N[C@@H](C)C(=O)O	nt	-13%	-19	nt	nt	nt
Cn1c(/C=N/c2nc3ccccc3[nH]2)nc2ccccc21	nt	19%	-104*	13%	-17%	-9%
O=C(CN(Cc1ccco1)C(=O)c1cc(=O)[nH]c2ccccc12)Nc1ccccc1Br	9.3µM*	3%	-4	?	-1%	-1%
CC(CCC(C)C(C)(C)C)[C@@H]1CC[C@H]2C3C[C@H](OS(O)(=S)=S)[C@H]4C[C@H](OS(O)(=S)=S)[C@@H](OS(O)(=S)=S)C[C@]4(C)[C@H]3CC[C@]12C (stereo partly drawn) (tested in a mixture with another compound)	nt	2.5µM*	nt	nt	nt	nt
C/C(=N/NC(=O)c1cccs1)c1ccc(NC(=O)COc2ccc(Cl)cc2)cc1	2%[5.75 µM]	?	-14	0%	10µM*	?
O=C(Nc1nc(-c2ccccn2)cs1)c1cc(S(=O)(=O)N2CCOCC2)ccc1F	10µM*	?	5	10µM*	nt	nt
Cc1ccc2nc(-c3ccccc3)cc(C(=O)N3CCc4ccccc4C3)c2c1	12µM*	?	-1	9.3µM*	nt	1%
COc1ccc(CCCc2nnc(SCC(=O)Nc3ccc(C)cc3C)o2)cc1	nt	nt	-13	nt	-5%[46.1 µM]	-5%[46.1 µM]
COC(=O)c1ccc(CN2CCN(Cc3ccc(C(=O)OC)o3)CC2)o1	?	-17%	-12	-16%	1%	-1%
COc1ccc(Nc2nc(Nc3ccc(OC)cc3)nc(SC3=NCCS3)n2)cc1	12µM*	?	-19	nt	?	?
Cc1cnc(CN(C)C(=O)c2cc(COc3c(F)cccc3F)on2)[nH]1	-27%	-12%	-30	4.1µM*	-8%	15%[46.1 µM]
COc1ccc(Nc2nc(-c3cccc([N+](=O)[O-])c3)nc3ccccc23)cc1	?	?	23	?	?	15µM*
CC1CN(C(=O)c2cc(-c3ccncc3)nc3ccccc23)CC(C)O1 (configuration not stated)	-10%	3%	3	-29%	nt	nt
CC(C)CCN1CCN(Cc2ccc(C#CCCO)cc2)CC1CCO (configuration not stated)	12µM*	-4%	-24	-20%	-4%	-6%[46.1 µM]
COc1ccc(CCN2CC(=O)NC(=O)C2)cc1OC	nt	nt	1	nt	nt	nt
CN(c1ccccc1)S(=O)(=O)c1ccc(Cl)c(C(=O)Nc2ccccc2N2CCOCC2)c1	?	11µM*	-32	?	?	?

Screening results deposited in PubChem by National Center for Advancing Translational Sciences (NCATS).
